Screening results from PubChem BioAssay.
Only some compounds are listed: those with a hit (about 3.1% of all), similar ones and a draw of the others.
VDR inhibitor: Inhibitors of the vitamin D receptor (VDR): qHTS; 0.93% of 400,000 active; Potency, µM, hits mostly inhibitors; Vitamin D3 receptor (Homo sapiens), P11473; AID 504847, 2011; VDR-SRC2-3 peptide fluorescence polarization, 2 h
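The screen uses fluorescence polarization to detect compounds that interfere with recruitment of the SRC2-3 coactivator peptide to VDR; plates are read after 2 h at room temperature.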
PLK1 PBD block: qHTS for Inhibitors of PLK1-PDB (polo-like kinase 1 - polo-box domain): Primary Screen; 2.8% of 360,000 active; Plk1 PBD binding of FITC phosphopeptide, fluorescence polarization; Potency, µM, usual class: inhibitors; note: series mostly up to about 57 µM; nearly all actives have a fitted effect of over 65% in size
Pin1 inhibitor: qHTS Assay to Find Inhibitors of Pin1; AID 504891, 2011; 0.009% of 390,000 active; Pin1 FP peptide displacement, HiFluor488, 10 min; Peptidyl-prolyl cis-trans isomerase NIMA-interacting 1 (Homo sapiens), Q13526; Potency, µM (series often up to 115 µM), hits mostly inhibitors; active = well fitted inhibition curve with a large enough effect in the polarisation, with a control signal flat, not every such curve was filed as active; inconclusive = small, poorly fitted or top-dose-only effect, or effect the other way, or a change in a side signal; inactive = no such curve, though single readings can be large or run the other way; the % refers to the polarisation
Target sequence (Q13526 whole entry, looked up): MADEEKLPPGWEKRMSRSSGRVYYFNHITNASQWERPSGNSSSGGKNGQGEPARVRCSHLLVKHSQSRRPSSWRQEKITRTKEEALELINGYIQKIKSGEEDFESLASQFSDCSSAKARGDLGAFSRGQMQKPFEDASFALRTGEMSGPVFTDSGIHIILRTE
S-ASM inh: Inhibitors of Secretory Acid Sphingomyelinase (S-ASM): qHTS; Sphingomyelin phosphodiesterase (Homo sapiens), P17405; AID 504937, 2011; 0.006% of 340,000 active; Potency, µM (doses to about 57.5 µM), most hits filed as inhibitors; placental ASM, HMU-PC fluorogenic substrate, 60 min
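Human placenta-derived ASM enzyme was preincubated with compound for 10 minutes at room temperature, then given fluorogenic substrate HMU-PC0 (9 uM final) for 60 minutes at 37 °C; a pH 10 stop preceded fluorescence reading at Ex 386/Em 447 nm.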
Tb PFK block: qHTS Assay to Find Inhibitors of T. brucei phosphofructokinase | ATP-dependent 6-phosphofructokinase (Trypanosoma brucei brucei), O15648 | T. brucei PFK, ADP-Glo luminescence | Potency, µM (highest dose often 57.5 µM), usual class: inhibitors | 0.17% of 330,000 active | AID 485367, 2010; note: nearly all actives have a fitted effect of over 60% in size
Target sequence (O15648 whole entry, looked up): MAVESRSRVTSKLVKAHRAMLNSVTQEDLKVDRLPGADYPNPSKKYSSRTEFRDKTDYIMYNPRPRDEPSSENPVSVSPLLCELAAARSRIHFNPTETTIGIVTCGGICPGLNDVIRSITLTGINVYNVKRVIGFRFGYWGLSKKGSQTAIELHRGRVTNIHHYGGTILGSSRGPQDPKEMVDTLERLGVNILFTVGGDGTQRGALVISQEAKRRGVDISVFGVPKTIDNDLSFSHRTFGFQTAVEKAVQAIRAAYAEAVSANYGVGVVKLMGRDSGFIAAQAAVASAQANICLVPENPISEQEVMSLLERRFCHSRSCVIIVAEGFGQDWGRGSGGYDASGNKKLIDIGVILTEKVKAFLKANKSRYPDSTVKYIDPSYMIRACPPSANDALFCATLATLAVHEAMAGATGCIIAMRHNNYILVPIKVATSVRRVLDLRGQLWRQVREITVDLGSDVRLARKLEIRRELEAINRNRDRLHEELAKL
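PFK 1.25 nM, F6P 0.5 mM, ATP 0.1 mM, 0.1 M TEA pH 8.0, 5 mM MgCl2, 0.01% Tween20, 0.1% BSA; 45 min RT. ADP-Glo readout. qHTS titration up to 57 uM; curves fitted, compounds curve-classed.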
TDP1 inh: qHTS Assay for Inhibitors of Tyrosyl-DNA Phosphodiesterase (TDP1). Tyrosyl-DNA phosphodiesterase 1 (Homo sapiens), Q9NUW8. Potency, µM (titrated, usually from 130 µM), usual class: inhibitors. 0.28% of 350,000 active. AID 485290, 2010. recombinant TDP1, AlphaScreen DNA substrate cleavage; note: nearly all actives have a fitted effect of over 40% in size
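E. coli-derived human Tdp1, 1 nM final. Cpd preinc 15 min RT; substrate 15 nM final, 5 min RT; AS bead mix 10 ug/ml final, 10 min RT. Signal loss = tyrosine-FITC cleavage. No-enzyme wells = max signal.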
Numbers stand for hits; n = inactive; u = inconclusive; x = not tested or not shown; [ ] = another dose, or the depositor's remark. Unless noted, calls come from the whole dose curve; as a rule, active = well fitted curve in the direction sought with a large enough effect; inconclusive = small, poorly fitted or top-dose-only effect, or another doubt; inactive = no such curve, though single readings can be large; an effect the other way counts as inactive or inconclusive.

SMILES	VDR inhibitor	PLK1 PBD block	Pin1 inhibitor	S-ASM inh	Tb PFK block	TDP1 inh
Cc1cc(=O)[nH]c(SCC(=O)Nc2nc3ccccc3s2)n1	u	u	n	n	n	n
CCc1ccc(CNC(=O)COc2cc(=O)n(CC)c3ccccc23)cc1	n	x	n	x	x	n
C[C@H]1Cc2c(COc3ccccc3)nc3c(c2CO1)CN(S(=O)(=O)c1ccc2c(c1)OCCN2C)CC3	x	x	x	x	x	n[12.3 µM]
CCOc1cc(Br)cc(C(c2c(C(=O)O)[nH]c3ccccc23)c2c(C(=O)O)[nH]c3ccccc23)c1O	u	15µM	x	n	n	x
COc1ccc(C(=O)NCc2ccc3c(c2)OCO3)c(OC)c1	u	27µM	n	n	n	x
COC(=O)C#CC(=O)OC	n	x	x	x	x	n
COc1ccc(-c2nc3ccccc3c(=O)n2NC(=S)N(C)C)cc1	35.5µM	4.74µM	n	n	n	n
CCN1C(=O)[C@H]2[C@H]3[C@H](O)[C@H](O)C/C(=N/O[C@@H](C)c4cc(-c5c(C)cc(C)cc5C)no4)[C@@H]3CC[C@@H]2C1=O	x	x	x	x	x	n[21 µM]
Cc1[nH]n(-c2ccccc2)c(=O)c1/C=N/N(c1ccccc1)c1ccccc1	u	19µM	n	n	n	n
O=C(CN(CC1CCCO1)C(=O)CCC(=O)Nc1nccs1)NCc1ccccc1 (stereo not drawn)	n	n	n	n	n	n
COc1ccc(OC)c(C2=NS(=O)(=O)N(C)C(C(=O)NCc3cccs3)=C2)c1	u	26.7µM	n	n	n	n
Cc1nn(-c2ccccc2)c(OC(=O)C(C)C)c1Sc1ccccc1	71µM	x	n	x	x	n
CC12CCC=CC1C(c1ccc(F)c(Br)c1)N(Cc1ccccc1)C2=O (stereo not drawn)	u	x	n	x	x	n
CSc1ncc(Cl)c(C(=O)Nc2nnc(SC)s2)n1	n	n	n	n	n	n
CC(C)CCNC(=O)c1ccc(Cn2c(SCC(=O)NC(C)C)nc3ccccc3c2=O)cc1	n	x	n	x	x	n
COC(=O)c1ccccc1NC(=O)CCS(=O)(=O)c1ccc(Br)cc1	u	11.9µM	x	n	u	x
Cc1cccc(Nc2ncnc3c2cnn3Cc2ccccc2)c1	n	24µM	n	n	n	n
CNC(=O)C1CC(=O)N(c2ccc(OCC(=O)Nc3ccc(F)cc3)cc2)C1 (stereo not drawn)	n	27µM	n	n	x	x
N#CSCC(=O)c1cccc2ccccc12	u	10.6µM	n	n	n	n
CCN(c1ccccc1)c1ncnc2c1cnn2-c1ccc(OC)cc1	n	x	n	x	x	n
Cc1ccc(S(=O)(=O)NCCC(=O)Nc2ccc(C)cc2C(=O)c2ccccc2)cc1	u	26.7µM	n	n	n	n
O=C(Nc1ccc2[nH]c(=S)sc2c1)Nc1ccccc1F	u	21µM	n	n	n	n
Cc1ccc(CCC(=O)Nc2ccc(CC(=O)O)cc2)o1	79µM	12µM	n	n	n	n
NC(=S)NN=Cc1ccc(-c2ccc(S(=O)(=O)Nc3ncccn3)cc2)o1	n	30µM	u	n	u	10µM
CCCCC1=CC2=CC(=O)C(C)(OC(=O)CC)C(=O)C2=CN1CCCN(CC)CC (stereo not drawn)	x	x	x	x	x	n[12.3 µM]
SMILES	VDR inhibitor	PLK1 PBD block	Pin1 inhibitor	S-ASM inh	Tb PFK block	TDP1 inh
Cc1cc2c(cc(C(=O)OCC(=O)NC3CCCCC3)n2C)o1	u	27µM	n	n	x	x
O=C1NC(=S)S/C1=C/c1ccc(OC(=O)c2ccco2)cc1	n	u	u	n	n	50.1µM
CC(=O)Nc1ccc(SC[C@H](Cc2ccccc2)N2CCN(CC(C)C)CCC2=O)cc1	n	34µM	n	n	n	n
CCOCCCNC(=O)Nc1cc(C(=O)NCc2ccc(C(C)C)cc2)ccc1N1CCCC1	n	x	n	x	x	n
S=c1nc(C2CC2)[nH]c2ccccc12	u	23.8µM	n	u	n	n
COC(=O)/C=c1/s/c(=C(/C#N)C(=O)N2CCOCC2)n(-c2ccccc2)c1=O	n	27µM	n	n	n	n
O=C(NCCC(=O)N(Cc1ccco1)Cc1cccs1)c1ccccc1Cl	n	n	n	n	n	n
CCc1ccc(S(=O)(=O)/N=C2/C=C(Sc3ncn[nH]3)C(=O)c3ccccc32)cc1	25µM	1.5µM	43µM	n	n	n
CCOC(=O)c1sc(N)nc1-c1ccccc1	u	27µM	n	n	n	n
CC(=O)Nc1ccc(SC[C@H](CC(C)C)N2CCN(CCc3ccccc3)CCC2=O)cc1	n	19µM	u	n	n	n
CC(C)C[C@H](NC(=O)[C@H](CCCCN)NC(=O)CNC(=O)[C@H](CC(C)C)NC(=O)[C@@H](N)C(C)C)C(=O)N[C@@H](CO)C(=O)N[C@@H](CCC(N)=O)C(=O)N[C@@H](CCC(=O)O)C(=O)N[C@@H](CC(C)C)C(=O)N[C@@H](Cc1cnc[nH]1)C(=O)N[C@@H](CCCCN)C(=O)N[C@@H](CC(C)C)C(=O)N[C@@H](CCC(N)=O)C(=O)N[C@H](C(=O)N[C@@H](Cc1ccc(O)cc1)C(=O)N1CCC[C@H]1C(=O)N[C@@H](CCCNC(=N)N)C(=O)N[C@H](C(=O)N[C@@H](CC(N)=O)C(=O)N[C@H](C(=O)NCC(=O)N[C@@H](CO)C(=O)NCC(=O)N[C@H](C(=O)N1CCC[C@H]1C(N)=O)[C@@H](C)O)[C@@H](C)O)[C@@H](C)O)[C@@H](C)O	n	x	x	x	x	n
Cc1cccc(-n2ccnc2SCC(=O)Nc2cc(C)on2)c1	n	27µM	n	n	n	n
C=CC[C@@](C(C)=O)(C(=O)OC)C(NC(=O)OC(C)(C)C)c1ccccc1 (stereo partly drawn)	n	x	x	x	x	n
Cc1ncc(C[n+]2ccc(C)c(C)c2)c(N)n1	n	n	n	n	n	x
CN(C)c1cccc(-c2nc(N3CCC(C(N)=O)CC3)ncc2F)c1	x	x	n	x	x	x
O=C(Nc1ccccc1)Nc1nncs1	n	30µM	n	n	n	n
Cc1ccc(C)c2c1CCC(=Cc1ccccc1[N+](=O)[O-])C2=O	x	n	x	x	x	x
CC[C@H](C)[C@H](NC(=O)[C@H](CCC(=O)O)NC(=O)[C@H](CO)NC(=O)[C@@H](NC(=O)[C@@H](N)CO)C(C)C)C(=O)N[C@@H](CCC(N)=O)C(=O)N[C@@H](CC(C)C)C(=O)N[C@@H](CCSC)C(=O)N[C@@H](Cc1cnc[nH]1)C(=O)N[C@@H](CC(N)=O)C(=O)N[C@@H](CC(C)C)C(=O)NCC(=O)N[C@@H](CCCCN)C(=O)N[C@@H](Cc1cnc[nH]1)C(=O)N[C@@H](CC(C)C)C(=O)N[C@@H](CC(N)=O)C(=O)N[C@@H](CO)C(=O)N[C@@H](CCSC)C(=O)N[C@@H](CCC(=O)O)C(=O)N[C@@H](CCCNC(=N)N)C(=O)N[C@H](C(=O)N[C@@H](CCC(=O)O)C(=O)N[C@@H](Cc1c[nH]c2ccccc12)C(=O)N[C@@H](CC(C)C)C(=O)N[C@@H](CCCNC(=N)N)C(=O)N[C@@H](CCCCN)C(=O)N[C@@H](CCCCN)C(=O)N[C@@H](CC(C)C)C(=O)N[C@@H](CCC(N)=O)C(=O)N[C@@H](CC(=O)O)C(=O)N[C@H](C(=O)N[C@@H](Cc1cnc[nH]1)C(=O)N[C@@H](CC(N)=O)C(=O)N[C@@H](Cc1ccccc1)C(=O)N[C@H](C(=O)N[C@@H](C)C(=O)N[C@@H](CC(C)C)C(=O)NCC(=O)O)C(C)C)C(C)C)C(C)C	n	x	x	x	x	n
CN(Cc1ccco1)c1nc(-c2cccc(C#N)c2)nc2ccccc12	44.7µM	x	x	x	x	n
Cc1cccc(NC(=O)C(Cc2ccccc2)n2cccc2)c1C (stereo not drawn)	n	x	n	x	x	n
O=C1NC(=S)S/C1=C\c1cc(Cl)cc(Cl)c1O	u	u	n	n	x	x
C=C/C(C)=C/C[C@H]1C(=C)CCC2[C@](C)(C(=O)O)CCC[C@@]21C (stereo partly drawn)	n	18.9µM	n	n	n	x
COc1cccc2c(C)nc(Nc3nc(CSc4nnc(C)s4)cc(=O)[nH]3)nc12	79µM	24µM	u	n	n	n
O=C(NNc1ccccc1[N+](=O)[O-])Nc1cccc(Cl)c1	79.4µM	21.2µM	n	n	u	x
Cc1cccc(NC(=O)C2CCCN(c3nnc(-n4c(C)ccc4C)s3)C2)c1C (stereo not drawn)	n	x	n	x	x	n
CCOc1cc(/C=C2/SC(=S)NC2=O)ccc1OC(=O)c1ccco1	n	21.2µM	n	n	n	n
COc1cccc(/C=C2\CCC(C3CCCC3)C2=O)c1 (stereo not drawn)	n	n	n	n	n	x
CCc1ccc(NC(=O)c2cnn(-c3c(C)cccc3C)c2C2CCNCC2)cc1	n	x	n	x	x	n
